Inconclusive results are not listed. Active and inactive are the calls of the source. Calls follow the shape of the dose curve; as a rule, active = well fitted curve in the direction sought with a large enough effect; inconclusive = small, poorly fitted or top-dose-only effect, or another doubt; inactive = no such curve, though single readings can be large; an effect the other way counts as inactive or inconclusive.
test system: not listed separately; assay: MultiTox-Fluor Cytotoxicity Assay - LYMP1-002 - Live Cells (AID 955); conditions: LYMP1-002 lymphoblastoid live-cell protease fluorescence viability; series mostly up to 46.1 µM; viability change, negative = cytotoxic: at the top concentration;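 also: cells exposed to compound for 16 hours; % is scaled to controls: 0 for no effect and ±100 for the full control effect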
Procedure, shortened: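 In this qHTS viability format, lymphoblastoid cells (LYMP1-002, human) received compound for 16 hr at 37 C. Fluorogenic GF-AFC cleavage by viable cells was detected at 405/510 nm after 1 h at room temperature.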

| SMILES | viability change, negative = cytotoxic |
| --- | --- |
| C=CC(=O)NCNC(=O)C=C | 5.24% (inactive) |
| O=C(O)COc1ccccc1 | -13.3% (inactive) |
| OCCCBr | 8.56% (inactive) |
| CCCCCCCCc1ccc(O)cc1 | 3.69% (inactive) |

target: Alpha-galactosidase (Coffea arabica) (UniProt Q42656); assay: Counterscreen for Glucocerebrosidase Inhibitors: qHTS Assay for Coffee Bean alpha-Galactosidase at pH 4.5 (AID 957); conditions: purified coffee bean alpha-galactosidase, fluorogenic substrate; series mostly up to 76.9 µM; activity change, negative = inhibition: at the top concentration;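 also: plate controls were enzyme alone for no effect and no enzyme for full effect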
Sequence (Q42656 whole entry, looked up): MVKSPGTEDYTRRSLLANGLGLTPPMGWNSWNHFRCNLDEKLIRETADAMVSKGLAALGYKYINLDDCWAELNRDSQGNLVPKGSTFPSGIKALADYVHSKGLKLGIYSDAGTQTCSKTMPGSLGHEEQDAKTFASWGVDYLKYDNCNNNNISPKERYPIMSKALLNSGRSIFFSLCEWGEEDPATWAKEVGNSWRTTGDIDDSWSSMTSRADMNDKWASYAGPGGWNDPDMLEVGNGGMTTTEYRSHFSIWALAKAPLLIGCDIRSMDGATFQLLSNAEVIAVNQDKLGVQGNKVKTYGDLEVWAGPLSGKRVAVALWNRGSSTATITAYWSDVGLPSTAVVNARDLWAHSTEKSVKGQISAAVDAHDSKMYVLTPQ
Procedure, shortened: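 Quantitative HTS of compounds (0.7 nM to 77 uM) against coffee bean alpha-galactosidase at pH 4.5, measuring 4-methylumbelliferone fluorescence released from 80 uM substrate.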

| SMILES | activity change, negative = inhibition | outcome |
| --- | --- | --- |
| c1ccc(CCCN2CCN(CCOC(c3ccccc3)c3ccccc3)CC2)cc1 | -10.6% (inactive) | – |
| Cn1cnc(CCN)c1 | 0.597% (inactive) | – |
| C[C@@H]1O[C@H](C[N+](C)(C)C)C[C@H]1O | 0.0177% (inactive) | – |
| O=C(O)CC[N+](=O)[O-] | 2.38% (inactive) | – |
| CCCN1CCO[C@@H]2c3cc(O)ccc3OC[C@H]21 | – | inactive |
| CCCN(CCC)[C@@H]1CCc2ccc(O)cc2C1 | – | inactive |
| NCCc1c[nH]c2ccccc12 | -2% (inactive) | – |
| NC(N)=NOCCC(N)C(=O)O (stereo not given) | -1.65% (inactive) | – |
| C[C@]12N[C@H](Cc3ccccc31)c1ccccc12 | – | inactive |
| CC1=NN=C(c2ccc(N)cc2)c2cc3c(cc2C1)OCO3 | -6.22% (inactive) | – |
| C#CCOC(=O)C1=CCCN(C)C1 | 1.34% (inactive) | – |
| O=C1CCCN1CC#CCN1CCCC1 | -1.18% (inactive) | – |
| Cc1nc(-c2ccc(-c3ccc(C(=O)N4CCc5cc6c(cc54)C4(CCN(C)CC4)CO6)cc3)c(C)c2)no1 | -4.58% (inactive) | – |
| O=C(O)Cc1cnc[nH]1 | 2.69% (inactive) | – |
| NCc1cc(=O)[nH]o1 | 0.326% (inactive) | – |
| CCCN1CCC[C@H](c2cccc(O)c2)C1 | – | inactive |

| SMILES | activity change, negative = inhibition | outcome |
| --- | --- | --- |
| CC(C)Oc1cccnc1N(C)C1CCN(Cc2ccccc2)CC1 | -1.99% (inactive) | – |
| CN[C@@H]1C[C@@H](c2ccc(Cl)c(Cl)c2)c2ccccc21 | -2.13% (inactive) | – |
| S=C(NC1CCCCC1)N1CCC(c2cnc[nH]2)CC1 | -0.0656% (inactive) | – |
| CNCCc1ccc(O)c(O)c1 | -3.55% (inactive) | – |
| COc1ccc2c(c[n+](C)c3c4cc5c(cc4ccc23)OCO5)c1OC | -4.96% (inactive) | – |
| NCCc1c[nH]c2ccc(O)cc12 | 0.754% (inactive) | – |
| Clc1cnc(Oc2ccc(Oc3ncc(Cl)cc3Cl)cc2)c(Cl)c1 | -4.56% (inactive) | – |
| CC(=O)NCCc1c[nH]c2ccccc12 | -1.33% (inactive) | – |
| Cc1nccc2c1[nH]c1ccccc12 | -2.79% (inactive) | – |
| NC(=NCCC[C@H](N)C(=O)O)N[N+](=O)[O-] | -0.64% (inactive) | – |
| CC[C@@]1(O)C(=O)OCc2c1cc1n(c2=O)Cc2cc3ccccc3nc2-1 | 20.9% (inactive) | – |
| Cc1c(C(=O)c2cccc3ccccc23)c2cccc3c2n1[C@H](CN1CCOCC1)CO3 | -20.5% (inactive) | – |
| CNCCc1c[nH]c2ccc(O)cc12 | 1.17% (inactive) | – |
| CCCCc1ccc(C(=O)O)nc1 | -1% (inactive) | – |
| c1ccc2sc(C3(N4CCCCC4)CCCCC3)cc2c1 | -1.98% (inactive) | – |
